# In the library only some 5.4% were active in any assay of this set; here they are far more common.
# VACV Venus inh: qHTS for Stage-Specific Inhibitors of Vaccinia Orthopoxvirus: Venus Reporter Primary qHTS. Vaccinia virus Venus reporter expression, fluorescence. Potency, µM (doses to about 36.5 µM), without a hit: at the highest dose activity change, negative = inhibition, actives largely listed as inhibitors. actives 0.46% (n = 330,000). AID 720580, 2013; calls by dose curve; tested in A549 cells; also: nearly all actives have a fitted effect of over 30% in size
# FMDV antiviral: High Throughput Screening for Foot and Mouth Disease Virus Antivirals; FMDV antiviral cell-based qHTS; Potency, µM (series often up to 57.9 µM), for the others: at the highest dose activity change, negative = inhibition, usual class: inhibitors; actives 1.2% (n = 410,000); calls by dose curve; tested in HEK293T cells; also: read-out not given here; nearly all actives have a fitted effect of over 45% in size
# MARV entry inh: qHTS for inhibitors of binding or entry into cells for Marburg Virus; Potency, µM (titrated, usually from 37.8 µM), inactives show top-dose activity change, negative = inhibition, most hits filed as inhibitors; actives 1.8% (n = 300,000); Marburg virus pseudotyped entry inhibition, cell reporter; calls by dose curve; tested in HEK293 cells
# Lassa entry inh: qHTS for Inhibitors of binding or entry into cells for Lassa Virus | Lassa virus pseudotype entry inhibition, cell reporter | Potency, µM (top dose mostly 37.9 µM), for inactives: top-dose activity change, negative = inhibition, actives largely listed as inhibitors | actives 1.2% (n = 300,000); calls by dose curve; tested in HEK293 cells; also: nearly all actives have a fitted effect of over 50% in size
# Sm TGR block: qHTS Assay for the Inhibitors of Schistosoma Mansoni Peroxiredoxins | Schistosoma mansoni thioredoxin glutathione reductase (TGR), Q962Y6 | purified TGR, DTNB reduction, TNB absorbance 405 nm | Potency, µM (highest dose often 114 µM), inactives show at the highest dose activity change, negative = inhibition, usual class: inhibitors | actives 3% (n = 360,000) | AID 485364, 2010; active = well fitted inhibition curve with a large enough effect; inconclusive = small, poorly fitted or top-dose-only effect; inactive = no such curve, though single readings can be large or run the other way; also: nearly all actives have a fitted effect of over 60% in size
#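 First, TGR (20 nM dispensed) and NADPH were mixed with compound. Second, a 15 min room-temperature incubation followed. Third, further NADPH and then DTNB were added to start the reaction. Finally, TNB absorbance was monitored kinetically.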
# VACV mCherry inh: qHTS for Stage-Specific Inhibitors of Vaccinia Orthopoxvirus: mCherry Reporter Primary qHTS; Vaccinia virus mCherry reporter infection, fluorescence; Potency, µM (titrated, usually from 36.5 µM), for the others: at the highest dose activity change, negative = inhibition, most hits filed as inhibitors; actives 0.63% (n = 310,000); AID 720579, 2013; calls by dose curve; tested in A549 cells; also: nearly all actives have a fitted effect of over 35% in size
# Numbers without * were called inactive; i = inactive; ? = inconclusive; . = no result given; [ ] = dose if it differs, or a comment. % is scaled to controls: 0 for no effect and ±100 for the full control effect; potency is read from the fitted curve at half-maximal effect.
SMILES,VACV Venus inh,FMDV antiviral,MARV entry inh,Lassa entry inh,Sm TGR block,VACV mCherry inh
CCOc1cc(/C=C/C(=O)Nc2ccc(C(=O)NCCN(CC)CC)cc2)ccc1OCC(C)C,.,?,18.3µM*,?,10.3%,.
Cc1c(Cl)cccc1NC(=S)NCCc1ccc(C(F)(F)F)cc1,-17.7%,-22.3%,10µM*,?,0.8%,i
CCCCn1c(C)cc2c(c1=O)[C@H]1O[C@](CCCCN3C(=O)c4ccccc4C3=O)(Cc3ccccc31)O2,.,.,5.2%[14.2 µM],.,-14.4%[22.9 µM],.
CCOc1ccc(N2C(=O)C3C4C=CC(CC4)C3C2=O)c([N+](=O)[O-])c1 (stereo not drawn),-5.6%,-20.8%,?,-1.6%,50.1µM*,-9.9%
OC(C#CCN1CCCCCC1)(c1ccccc1)c1cccnc1 (stereo not drawn),-7.8%,-6.2%,-21.9%,-9.8%,14.1µM*,-8.8%
COc1ccc(CCNc2ncnc3c2nnn3C)cc1,-23.3%,-39.5%,.,?,17.0%,-10.3%
COc1ccc(OC(=O)C(C)N2C(=O)c3ccccc3C2=O)cc1 (stereo not drawn),-2.0%,5.4%,12.2%,?,?,-13.4%
Cc1c(CNC2CCCCCC2)c(C(=O)O)c(C)n1Cc1c(F)cccc1Cl,4.1%,-0.2%,-1.2%[46.1 µM],6.4%[46.1 µM],-0.2%,1.8%
C#CCSc1nnc(CNS(=O)(=O)c2ccc(Br)cc2)n1C,.,10.2%,.,.,10µM*,.
O=c1[nH]c(Nc2ccccc2)cc2cc(Br)ccc12,?,6.9%,.,.,.,?
CCOc1ccc(NC(=O)C2CCN(C(=O)N3CC(C)Oc4ccc(Cl)cc43)CC2)cc1 (stereo not drawn),-15.3%,-25.1%,.,1.8%[46.1 µM],-6.9%,-9.0%
COc1cccc(C2=CC(c3cc(OC)ccc3OC)n3nnnc3N2)c1 (stereo not drawn),?,-39.7%,?,?,?,.
COc1nccc(-c2c(-c3ccc(F)cc3)ncn2C2CCC(O)CC2)n1 (stereo not drawn),.,-20.4%,.,.,.,.
CCOc1ccccc1CNC(=O)c1ccc2c(c1)nc1n2CCCCC1,21.0%,18.5%,.,5.01µM*,1.3%,-25.3%
Cc1ccc(Cn2c(=N)n(CC(O)COc3ccccc3)c3ccccc32)cc1 (stereo not drawn),?,0.0%,15.8µM*,?,3.9%,?
CCn1c(C)nc2cc(C(=O)NNC(=S)Nc3ccccc3)ccc21,-27.3%,2.4%,?,4.47µM*,.,-25.9%
CCOc1ccc(CCNC(=O)CSCc2nc(-c3cccc(C)c3)oc2C)cc1OCC,?,?,?,-19.3%[46.1 µM],4.1%,?
O=C(CC(C(=O)O)n1ccnc1)c1ccc(Cl)cc1 (stereo not drawn),-8.1%,.,.,.,.,-17.2%
CCC(C)(C)n1nnnc1C(c1ccc2ncccc2c1)N1CCN(c2ccc(O)cc2)CC1 (stereo not drawn),4.9%,-3.6%,20.3%[46.1 µM],0.7%,50.1µM*,-10.1%
Cc1ccc(C)c(N(C(=O)Cn2nnc3ccccc32)C(C(=O)NCc2ccco2)c2ccncc2)c1 (stereo not drawn),-20.5%,15.1%,-29.2%[46.1 µM],7.8%,-30.6%,.
C[C@H]1CN([C@@H](C)CO)C(=O)CCCn2nncc2CO[C@@H]1CN(C)C(=O)c1ccncc1,-4.9%,-20.0%,.,.,.,-12.7%
COc1cc(NC(=O)C2=C(N3CCOCC3)/C(=C\c3ccc(Cl)cc3Cl)CC2)cc(OC)c1OC,-17.8%,14.1µM*,?,?,-6.5%,?
Cn1cccc1C(=O)N1CCC[C@@]2(CCN(Cc3cc(C(F)(F)F)cc(C(F)(F)F)c3)C2)C1,.,-21.4%,.,.,.,.
COc1ccc(CNCC(O)(c2ccc(F)cc2)c2ccc(F)cc2)cc1OC,.,?,.,.,-2.6%,.
Cc1cc(Cl)c(S(=O)(=O)N2CCN(c3ccc(F)cc3)CC2)cc1OCC(=O)NC1CCCCC1,.,?,10.3µM*,?,0.0%,.

# Assay outcomes from PubChem BioAssay.
